This is part of a sample that, as a whole, favours compounds with a hit. Of some 83,000 tested, about 20% had one in any assay.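 Percent growth is the endpoint: 0 to 100 indicates growth inhibition (40 means 60% inhibition), 0 means no net growth, and negative values indicate cell death.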 Unmarked numbers belong to inactive results. The source made the active and inactive calls. The calls were made as follows: active = growth percent below 10; inactive = the rest.

What all share (assay): NCI-60 one-dose screen, 48 h (100 = growth as untreated, 0 = no growth, -100 = all killed)
Holding throughout (settings): 10 µM unless noted

The subject of experiment [1] is DU-145 prostate.
Experiment [2] deals with K-562 leukemia.
Experiment [3] concerns MALME-3M melanoma.
The test system of experiment [4] is MDA-MB-231 breast.
Experiment [5] deals with RXF 393 renal.
The subject of experiment [6] is SF-268 CNS.
Experiment [7] relates to SF-295 CNS.
In experiment [8] the test system is SF-539 CNS.
Experiment [9] concerns UACC-257 melanoma.
Experiment [10] concerns M14 melanoma.
Experiment [11] relates to HCT-15 colon.
Experiment [12] relates to HT29 colon.
Experiment [13] deals with SNB-75 CNS.
The test system of experiment [14] is SNB-19 CNS.
The test system of experiment [15] is U251 CNS.
The test system of experiment [16] is PC-3 prostate.
Experiment [17] has as its system SK-MEL-5 melanoma.
Experiment [18] deals with UACC-62 melanoma.
The test system of experiment [19] is LOX IMVI melanoma.
Experiment [20] has as its system SK-MEL-28 melanoma.

As to `Cc1cc(O)c(C2=NN(c3ccc(S(N)(=O)=O)cc3)C(c3ccc(Cl)cc3)C2)c(C)c1Cl` (stereo not given), the growth in [1] is 49.3%; in experiment [2], 21%; in experiment [3], 103%; in experiment [4] it was 59%; in experiment [5] it was 48.1%; in experiment [6], 61.7%. Besides, the growth was 20.4% in experiment [7]; 79% in experiment [8]; 74.1% in [9]; 39.1% in experiment [10]; 65.2% in experiment [11]; 55.1% in experiment [12]. Also, the growth in experiment [13] was 67.4%; in [14], 89.8%; in experiment [15], 70%; in experiment [16] it was 12.1%; in [17], 81.7%; in experiment [18] it was 53%. In addition, the growth in experiment [19] is 52.4%; in experiment [20], 76.3%.
With `NC(=O)Nc1ccc2ncnc(Nc3cccc(O)c3)c2c1`, the growth in experiment [1] was 90.4%; in experiment [2], 103%; in experiment [3], 121%; in experiment [4] it was 104%; in [5], 111%; in experiment [6], 85.4%. For the same compound, the growth is 98.1% in [7]; 109% in experiment [8]; 99.8% in experiment [9]; 102% in experiment [10]; 108% in experiment [11]; 106% in experiment [12]. Further, the growth was 102% in [13]; 93.1% in [14]; 87.9% in experiment [15]; 102% in experiment [16]; 101% in [17]; 105% in experiment [18]. For the same compound, the growth in experiment [19] is 101%; in experiment [20] it was 114%.
Regarding `COc1ccc2cc(-c3nc(C)c(C(C)=O)c(-c4ccc(C)cc4)n3)ccc2c1`, the growth in experiment [1] is 107%; in experiment [2], 125%; in experiment [3], 91.2%; in experiment [4], 81%; in experiment [5], 81.6%; in experiment [6], 101%. The growth in experiment [7] is 99.6%; in [8], 89.6%; in [9] it was 101%; in experiment [10], 91.1%; in [11] it was 88.2%; in [12] it was 82.4%. For the same compound, the growth in experiment [13] was 98.5%; in [14], 92.8%; in experiment [15], 94.5%; in [16], 85.9%; in experiment [17] it was 75.4%; in [18], 71.7%. Also, the growth in experiment [19] and in [20] was 101% throughout.
As to `Cc1cc(C)c2c(n1)sc1c(Nc3ccc(Cl)cc3Cl)ncnc12`, the growth in [1] is 20.3%; in experiment [2] it was 42.9%; in [3], 53.4%; in experiment [4] it was 58.7%; in experiment [5] it was 28.8%; in experiment [6], 17.9%. The growth was 14.3% in experiment [7]; 4.9% (active) in experiment [8]; 36.4% in experiment [9]; -34.3% (active) in [10]; 46.2% in experiment [11]; 38.9% in experiment [12]. The growth in experiment [13] is 39.7%; in [14] it was 32.4%; in experiment [15] it was 25%; in [16], 50.9%; in [17] it was 25.5%; in experiment [18], 15.6%. The growth in experiment [19] was 10.2%; in experiment [20] it was 61.4%.
On to `COc1ccc2[nH]cc(C(c3ccc(Cl)cc3)N3CCCC3)c2c1` (stereo not given), for which the growth in experiment [1] is 101%; in experiment [2] it was 90.2%; in experiment [3], 72.8%; in [4], 94.6%; in [5], 82.9%; in experiment [6], 92.5%. Moreover, the growth in [7] was 94%; in experiment [8] it was 98.2%; in [9] it was 91.9%; in [10], 95%; in [11] it was 89.7%; in [12] it was 102%. Also, the growth in experiment [13] was 90%; in [14], 105%; in [15] it was 92%; in experiment [16], 74.8%; in experiment [17] it was 88.5%; in [18], 92.5%. Moreover, the growth is 90.7% in experiment [19] and 111% in experiment [20].
On to `Nc1nc(N)c2c(n1)NC(c1sc(Cl)nc1Cl)CC(c1ccccc1)=N2` (stereo not given), for which the growth was 75.1% in [1]; 17.5% in experiment [2]; 26.8% in experiment [3]; 47.8% in experiment [4]; 43.8% in [5]; 53.6% in [6]. Besides, the growth in [7] was 35.2%; in experiment [8] it was 35.4%; in experiment [9], 68.6%; in experiment [10], 26.2%; in experiment [11], 27.9%; in experiment [12], 12.6%. The growth in experiment [13] is 30.1%; in [14], 61.7%; in experiment [15] it was 33.3%; in experiment [16], 59.5%; in experiment [17], 33.5%; in experiment [18], 45.7%. Moreover, the growth in experiment [19] is 41.5%; in experiment [20], 62.3%.
With `Cc1cc(Cl)c2ccc(N(C)C)cc2n1`, the growth is 113% in experiment [1]; 88.7% in experiment [2]; 108% in [3]; 102% in experiment [4]; 95.5% in experiment [5]; 102% in [6]. For the same compound, the growth is 100% in experiment [7]; 106% in experiment [8]; 97.4% in [9]; 100% in [10]; 94.9% in experiment [11]; 102% in experiment [12]. Moreover, the growth is 82.7% in experiment [13]; 95% in [14]; 92.8% in experiment [15]; 101% in [16]; 102% in experiment [17]; 101% in experiment [18]. The growth is 96.9% in experiment [19] and 101% in experiment [20].
On to `Cc1ccc(-c2nc3ccccc3c(=O)n2/N=C/c2cccc3ccccc23)cc1`, for which the growth in experiment [1] was 96.9%; in experiment [2], 65.5%; in [3], 68.6%; in experiment [4] it was 66.8%; in experiment [5], 91.8%; in [6], 74.1%. For the same compound, the growth in experiment [7] is 66.8%; in experiment [8], 96.5%; in [9], 86.4%; in [10] it was 67.5%; in experiment [11], 74.3%; in experiment [12], 102%. In addition, the growth is 74.3% in experiment [13]; 94.4% in [14]; 77% in experiment [15]; 63.3% in [16]; 75.5% in [17]; 69.4% in [18]. Besides, the growth in experiment [19] was 63.4%; in experiment [20], 85.6%.
As for `O=c1cc(N2CCOCC2)oc2c(-c3ccc4c(c3)OCCO4)csc12`, the growth in [1] was 22.8%; in [2], 25.6%; in experiment [3], -3.44% (active); in [4], 20.3%; in experiment [5] it was -22.5% (active); in [6] it was 29.8%. Further, the growth in [7] is 0.878% (active); in experiment [8], 3.65% (active); in experiment [9], 18.6%; in [10], 12.3%; in [11], 16.9%; in [12] it was 10.8%. The growth in experiment [13] was -16.6% (active); in [14], 25.6%; in experiment [15], 31.2%; in [16], 21.8%; in experiment [17], -7.05% (active); in [18], -1.9% (active). For the same compound, the growth was 10.3% in experiment [19] and 22.3% in experiment [20].
For `CCCCn1c(C)nc2ccc(Nc3nc(Cl)nc4nc[nH]c34)cc21`, the growth in [1] was 80.3%; in experiment [2], 69.8%; in experiment [3], 78.1%; in experiment [4] it was 64.8%; in experiment [5], 62.9%; in experiment [6], 76%. The growth in experiment [7] was 76.3%; in experiment [8], 79.9%; in [9] it was 92.5%; in [10], 68.3%; in experiment [11] it was 82.6%; in [12], 79.9%. Further, the growth was 62.8% in experiment [13]; 90.5% in [14]; 74.5% in experiment [15]; 36.3% in [16]; 63.6% in experiment [17]; 69.8% in [18]. Besides, the figures for the growth in experiment [19] and in experiment [20] were 90.2% and 94.3%, respectively.
In the case of `CNC(=O)c1cc(Oc2ccc(NC(=O)c3[nH]c(SC)nc3-c3ccc(F)cc3)cc2)ccn1`, the growth in experiment [1] was 59.6%; in experiment [2] it was 7.07% (active); in [3], -7.31% (active); in [4] it was 62.9%; in experiment [5], 70.9%; in experiment [6] it was 72.5%. The growth in experiment [7] was 46.3%; in [8], 65.5%; in experiment [9], 33.1%; in experiment [10] it was 12.7%; in experiment [11], 72.5%; in [12] it was 12.8%. Further, the growth was 78.7% in [13]; 99.3% in experiment [14]; 84.6% in experiment [15]; 33.2% in experiment [16]; 23.3% in experiment [17]; 5.44% (active) in [18]. In addition, the growth in [19] was 57.7%; in experiment [20], 22.3%.
Consider `CCCc1n(Cc2ccc3ccccc3n2)cc[n+]1Cc1ccc2ccccc2c1`, for which the growth is 28.6% in experiment [1]; 5.05% (active) in [2]; -27.3% (active) in experiment [3]; -5.49% (active) in experiment [4]; 3.02% (active) in experiment [5]; 17% in experiment [6]. For the same compound, the growth in experiment [7] is 4.45% (active); in experiment [8], 12.7%; in experiment [9], -9.42% (active); in experiment [10], 3.06% (active); in [11], 82%; in experiment [12], 3.72% (active). Moreover, the growth is -6% (active) in experiment [13]; 7.24% (active) in [14]; 11.2% in [15]; 5.35% (active) in [16]; -91.9% (active) in experiment [17]; -46.7% (active) in [18]. Further, the growth in experiment [19] was -63.8% (active); in experiment [20], 9.91% (active).
Regarding `N#Cc1ccc(NC(=O)Nc2nc3ccc(OC(F)(F)F)cc3s2)cc1`, the growth in [1] was 23.1%; in [2] it was 1.23% (active); in experiment [3], -7.94% (active); in [4], -18.4% (active); in experiment [5], 21.9%; in experiment [6] it was 21.1%. For the same compound, the growth in experiment [7] was -25.8% (active); in [8] it was 7.97% (active); in experiment [9], -20.7% (active); in experiment [10] it was 5.97% (active); in experiment [11], 0.568% (active); in experiment [12] it was -3.66% (active). Also, the growth is -8.15% (active) in [13]; 15.1% in [14]; 4.34% (active) in experiment [15]; 2.88% (active) in experiment [16]; -53.3% (active) in experiment [17]; 2.82% (active) in [18]. Besides, the values for the growth in experiment [19] and in experiment [20] were 1.35% (active) and 19.3%, respectively.
